The values that follow come from PubChem BioAssay (NCI).

Test systems include HCT-15 colon; HT29 colon; SNB-75 CNS; U251 CNS; PC-3 prostate; SK-MEL-5 melanoma; UACC-62 melanoma; LOX IMVI melanoma; SK-MEL-28 melanoma; SK-MEL-2 melanoma; EKVX NSCLC; SN12C renal; UO-31 renal; TK-10 renal; ACHN renal; CAKI-1 renal; A498 renal; HL-60(TB) leukemia; CCRF-CEM leukemia; SNB-19 CNS.
Holding throughout (experiment): NCI-60 one-dose screen, 48 h (100 = growth as untreated, 0 = no growth, -100 = all killed)
Holding throughout (conditions): 10 µM unless noted

The structures appear in SMILES notation. This is part of a sample that, as a whole, favours compounds with a hit. Of some 83,000 tested, about 20% had one in any assay.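 In brief: 96-well plates, 48 h treatment, single concentration, percent growth endpoint.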 Values without a mark were called inactive. Activity calls are given as the source filed them. Rule for the calls: active = growth percent below 10; inactive = the rest.

As to `C[C@]12CCc3sc(Nc4ccc(O)cc4)nc3C1=CC[C@@H]1[C@@H]2CC[C@]2(C)C(=O)CC[C@@H]12`, the growth was -68% (active) in the assay on HCT-15 colon; 10.3% in the assay with HT29 colon; 41.7% with SNB-75 CNS; 19.5% with U251 CNS; 39.1% in the assay on PC-3 prostate; 62% in the assay on SK-MEL-5 melanoma. Moreover, the growth in the assay on UACC-62 melanoma was 55.8%; with LOX IMVI melanoma, -8.01% (active); with SK-MEL-28 melanoma it was 77.9%; with SK-MEL-2 melanoma, 72.5%; in the assay with EKVX NSCLC, 98%; in the assay on SN12C renal, 30.4%. In addition, the growth was -48.8% (active) in the assay on UO-31 renal; 22.8% in the assay with TK-10 renal; -17.3% (active) with ACHN renal; 47.1% with CAKI-1 renal; 101% with A498 renal; 8.98% (active) in the assay with HL-60(TB) leukemia. Further, in the assay with CCRF-CEM leukemia, the growth is 8.33% (active).

For the molecule `O=P(O)(Nc1ccccc1)Nc1ccccc1`, the growth in the assay on HCT-15 colon was 119%; with HT29 colon, 94.3%; in the assay with SNB-75 CNS, 81.9%; with U251 CNS, 99.3%; in the assay with PC-3 prostate it was 91.5%; in the assay on SK-MEL-5 melanoma, 94.4%. Also, the growth is 91.8% with UACC-62 melanoma; 92.7% with LOX IMVI melanoma; 148% with SK-MEL-28 melanoma; 134% in the assay with SK-MEL-2 melanoma; 80.6% in the assay on EKVX NSCLC; 99.9% in the assay on SN12C renal. In addition, the growth in the assay with UO-31 renal is 81.7%; in the assay on TK-10 renal, 106%; in the assay on ACHN renal, 95.9%; with CAKI-1 renal it was 77.2%; in the assay on HL-60(TB) leukemia, 74%; in the assay with CCRF-CEM leukemia it was 99.3%.

`Cc1nnc([S-])o1.[Au+].c1ccc([PH+](c2ccccc2)c2ccccc2)cc1`: the growth is 8.98% (active) in the assay on HCT-15 colon; 61.1% in the assay on HT29 colon; 29.3% in the assay with SNB-75 CNS; 10.1% in the assay with U251 CNS; 57.7% with PC-3 prostate; 26.7% in the assay with SK-MEL-5 melanoma. The growth in the assay on UACC-62 melanoma was 21.3%; in the assay with LOX IMVI melanoma, 13.2%; in the assay on SK-MEL-28 melanoma, 32.8%; with SK-MEL-2 melanoma, 47.9%; in the assay on EKVX NSCLC it was 87.3%; in the assay with SN12C renal, 40.8%. The growth in the assay with UO-31 renal was 55.1%; in the assay on TK-10 renal, 102%; with ACHN renal, 0.817% (active); in the assay on CAKI-1 renal it was 41.6%; in the assay on HL-60(TB) leukemia it was 6.51% (active); in the assay with CCRF-CEM leukemia, 11.1%.

For `COCC1OC2OC3C(COC)OC(OC4C(COC)OC(OC5C(COC)OC(OC6C(COC)OC(OC7C(COC)OC(OC8C(COC)OC(OC1C(O)C2O)C(O)C8O)C(O)C7O)C(O)C6O)C(O)C5O)C(O)C4O)C(O)C3O` (centres undefined) (tested in a mixture with another compound), the growth with HCT-15 colon is 103%; in the assay on HT29 colon it was 109%; in the assay on SNB-75 CNS, 86.1%; in the assay with SNB-19 CNS it was 110%; with U251 CNS it was 105%; in the assay with SK-MEL-5 melanoma it was 103%. For the same molecule, the growth with UACC-62 melanoma was 107%; in the assay on LOX IMVI melanoma, 102%; in the assay on SK-MEL-28 melanoma it was 112%; in the assay with SK-MEL-2 melanoma, 65.7%; in the assay on EKVX NSCLC, 105%; in the assay with SN12C renal it was 97.6%. The growth in the assay with UO-31 renal was 97.3%; in the assay with TK-10 renal, 146%; in the assay on ACHN renal, 107%; in the assay with CAKI-1 renal, 102%; in the assay on A498 renal, 111%; in the assay on HL-60(TB) leukemia, 132%.

On to `CC12CCC3C4CCC(=O)C=C4CCC3C1CC1CC(=O)OC12` (centres undefined), for which the growth with HCT-15 colon is 112%; in the assay on HT29 colon, 90.9%; with SNB-75 CNS, 92.3%; with U251 CNS, 97.1%; in the assay on PC-3 prostate, 87.1%; with SK-MEL-5 melanoma, 99.2%. The growth was 97.2% in the assay with UACC-62 melanoma; 90.7% in the assay on LOX IMVI melanoma; 108% in the assay on SK-MEL-28 melanoma; 104% with SK-MEL-2 melanoma; 110% in the assay with EKVX NSCLC; 93.8% in the assay with SN12C renal. Besides, the growth in the assay with UO-31 renal was 85.5%; in the assay with TK-10 renal, 89.8%; with ACHN renal, 103%; in the assay on CAKI-1 renal, 102%; in the assay with A498 renal it was 98.9%; in the assay with HL-60(TB) leukemia, 105%. The growth in the assay with CCRF-CEM leukemia is 102%.

Turning to `COc1cc(-c2ccc(N)c(OC)c2)ccc1N`, the growth in the assay with HCT-15 colon was 110%; with HT29 colon, 97.5%; with SNB-75 CNS, 76.9%; with SNB-19 CNS, 102%; in the assay with U251 CNS, 99.2%; in the assay on PC-3 prostate, 105%. The growth in the assay on SK-MEL-5 melanoma was 105%; in the assay with LOX IMVI melanoma it was 88.9%; with SK-MEL-28 melanoma, 111%; with SK-MEL-2 melanoma, 118%; in the assay on EKVX NSCLC it was 96%; with SN12C renal it was 104%. The growth in the assay on UO-31 renal is 93.6%; in the assay with TK-10 renal, 107%; in the assay on ACHN renal it was 100%; in the assay on CAKI-1 renal, 92.5%; with A498 renal it was 118%; in the assay with HL-60(TB) leukemia, 118%. In addition, the growth in the assay with CCRF-CEM leukemia is 113%.

On to `COc1ccc2c(c1)c(-c1nc(-c3c[nH]c4ncccc34)cs1)cn2CCCCN1CCOCC1`, for which the growth is -31.7% (active) in the assay on HCT-15 colon; -84.4% (active) in the assay with HT29 colon; 40.1% in the assay with SNB-75 CNS; 4.84% (active) in the assay on U251 CNS; 30.1% with PC-3 prostate; 26% with SK-MEL-5 melanoma. Further, the growth is 20.4% in the assay on UACC-62 melanoma; -34.7% (active) in the assay with LOX IMVI melanoma; -90.3% (active) with SK-MEL-28 melanoma; 69% in the assay on SK-MEL-2 melanoma; 68.4% in the assay on EKVX NSCLC; 61.9% in the assay with SN12C renal. Further, the growth in the assay on UO-31 renal was 22.8%; in the assay with TK-10 renal, 64.4%; with ACHN renal, 17.1%; in the assay on CAKI-1 renal it was 37.5%; in the assay with A498 renal, 92.3%; in the assay on CCRF-CEM leukemia it was -8.39% (active).
